Consider 40 compounds from PubChem BioAssay (Tox21).

Structures are written as SMILES. Active and inactive are the calls of the source. Calls come from the whole dose curve; as a rule, active = well fitted curve in the direction sought with a large enough effect in the repeat runs; inconclusive = weak or mixed curves; inactive = flat fitted curve, though single readings scatter.

A short description of this assay: qHTS assay to test for compound auto fluorescence at 460 nm (blue) in HepG2 cell free culture (AID 720685). The settings on record: Cell-free culture medium, blue autofluorescence 405/460 nm; series mostly up to 91.3 µM. The text has this:
U.S. Tox21 Program National Center for Advancing Translational Sciences [NCATS] NIH Chemical Genomics Center [NCGC] U.S. Environmental Protection Agency [EPA] National Institutes of Environmental Health Sciences [NIEHS] National Toxicology Program [NTP] U.S. Food and Drug Administration [FDA] Tox21 Assay Overview: Compound auto fluorescence often interferes with screening of the compound library against various biological targets and signaling pathways. Some of these compounds may have fluorophoric properties. Such properties may interfere with the assay outputs resulting in false positives and/or negatives. To decrease such complications and ensure the compound activities are relevant in terms of biological response, the Tox21 10K compound library was screened for auto fluorescence. From the fluorophores used as reporter signals in our screening assays, the auto fluorescence equivalencies of compounds against three fluorophores have been evaluated: Triamterene, Fluorescein and Rose Bengal sodium for blue, green and red fluorescence, respectively. The fluorescence intensities were measured using Excitation/Emission wavelengths at 405/460nm, 485/535nm and 540/590nm for blue, green and red labels, respectively. This assay includes the blue fluorescence data.
Tox21 Assay Protocol Summary: 5 uL of culture medium (MEM containing 10% FBS) per well was dispensed into black wall/clear bottom 1536-well plates using a Multidrop Combi Dispenser (ThermoFisher Scientific, Waltham, MA). After 23 nL compound or DMSO vehicle was transferred into assay plate by a pintool work station (Kalypsys, San Diego, CA), fluorescence intensities in the assay plates were measured by an Envision (PerkinElmer, Shelton, CT) plate reader using three labels for measuring blue, green and red fluorescence at […] 460, 535 and 590nm respectively.
A general note: Quantitative high-throughput screening tests each substance at several concentrations.
Take `C[C@H]1C[C@@H]2[C@H]([C@@H](O)C[C@@]3(C)[C@H]2CC[C@]3(O)C(=O)CO)[C@@]2(C)C=CC(=O)C=C12`: the result was inactive.
In the case of `O=C(O)c1cc(=O)c2c(OCC(O)COc3cccc4oc(C(=O)O)cc(=O)c34)cccc2o1`, the call was inactive.
`O=c1[nH]c(=O)n([C@H]2CCCO2)cc1F`: the outcome was inactive.
The result for `O=C(O)c1ccc2c(c1)C(=O)OC2=O` reads “inactive”.
Regarding `COc1ccc(Nc2ccccc2)c(C)c1`, the compound was called inactive.
With `CC1CCC2CC1C2(C)C` (stereo not given), the compound was called inactive.
Consider `CC(=O)Nc1cccc(O)c1`, for which the result was inactive.
On to `CC(=O)c1ccccc1`, for which the compound was called inactive.
The result for `O=c1[nH]nnc2ccccc12` reads “inactive”; that for `Nc1ccccc1[N+](=O)[O-]`, “inactive”.
The result for `CCCCCCOCCO` reads “inactive”; that for `CCCSc1ccc2nc(NC(=O)OC)[nH]c2c1`, “inactive”.
For `COS(C)(=O)=O`, the outcome was inactive.
In the case of `CC(C)(C)[C@@H](O)[C@@H](Cc1ccc(Cl)cc1)n1cncn1`, the compound was classed as inactive.
Take `CC1=CC(=O)NS(=O)(=O)O1`: the outcome was inactive.
Consider `c1ccc2c(c1)ccc1ccccc12`, for which the compound was classed as inactive.
As to `O=C(O)c1cc(O)c(O)c(O)c1`, the compound was called inactive.
Turning to `ON=C1CCCCC1`, the result was inactive.
Consider `CC(C)c1ccc(S(=O)(=O)O)cc1`, for which the compound was called inactive.
Under `CC1=C(C)S(=O)(=O)CCS1(=O)=O` stands “inactive”; under `C=C(C)C(=O)O[C@H]1C[C@@H]2CC[C@@]1(C)C2(C)C`, “inactive”.
As to `O=C(O)c1cc(C(=O)O)cc(S(=O)(=O)O)c1`, the result was inactive.
Regarding `C/C=C1/CC2C=CC1C2` (stereo not given), the compound was classed as inactive.
As for `C#CCN(C)Cc1ccccc1`, the call was inactive.
Turning to `C=CCOC(=O)c1ccccc1C(=O)OCC=C`, the compound was called inactive.
Take `C=C(C)C(=O)Nc1ccc(Cl)c(Cl)c1`: the outcome was inactive.
The result for `c1ccc2scnc2c1` reads “inactive”; that for `CC[C@H](C)C(=O)O[C@H]1C[C@@H](C)C=C2C=C[C@H](C)[C@H](CC[C@@H]3C[C@@H](O)CC(=O)O3)[C@H]21`, “inactive”; that for `N[C@@H](Cc1cc(I)c(Oc2cc(I)c(O)c(I)c2)c(I)c1)C(=O)O`, “inactive”.
Under `CCN(CC)CCCC(C)Nc1ccnc2cc(Cl)ccc12` (stereo not given) stands “inactive”; under `CCCCCCCCCCCCCCCO`, “inactive”; under `NNc1nncc2ccccc12`, “inactive”.
The result for `CCCCC(CC)COC(=O)CS` (stereo not given) reads “inactive”.
As for `CCCCCCCCC/C=C/CC1CC(=O)OC1=O` (stereo not given), the compound was called inactive.
For `CCCCCOC(C)=O`, the result was inactive.
As to `CCCCCCCCCC`, the compound was called inactive.
On to `c1ccc(OCCOc2ccccc2)cc1`, for which the compound was called inactive.
Turning to `OCc1cccnc1`, the compound was called inactive.
Turning to `CSCCC=O`, the call was inactive.
Regarding `CCCCCCCCCCCCCCO`, the compound was classed as inactive.
